Bioassay records (PubChem BioAssay)
Rows were chosen to be rich in hits. Some 21% of all compounds tested hit in one or more screens of this group.
Shiga inhibitor: A qHTS for Small Molecule Inhibitors of Shiga Toxin; Vero cells, Shiga toxin protein synthesis inhibition reporter; inhibition, % at 38.7 µM; 290,000 tested, 9.2% active; in the data active = inhibition mostly above about 28%, no sharp cut-off; inactive = mostly below about 43%; also: 0% is about no effect
NS1 function inh: qHTS Assay for Inhibitors of Influenza NS1 Protein Function; Potency, µM (highest dose often 46.1 µM), inactives show at the highest dose activity, positive = more growth; 270,000 tested, 0.4% active; calls by dose curve; also: potency is read from the fitted curve at half-maximal effect; actives are rising curves; nearly all actives have a fitted effect of over 50% in size
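Compounds were scored for reversing the slow growth caused by influenza A NS1 in S. cerevisiae, measured by optical density at 600 nm. Assay medium contained 2% galactose at pH 6.0; NS1-free yeast of the same strain were the positive control.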
Pf growth 96h: Primary qHTS for delayed death inhibitors of the malarial parasite plastid, 96 hour incubation; P. falciparum luciferase reporter growth, 96 h; Potency, µM (series often up to 28.7 µM), inactives show at the top dose activity change, negative = inhibition, most hits filed as inhibitors; 320,000 tested, 6.9% active; also: potency is read from the fitted curve at half-maximal effect; % is scaled to controls: 0 for no effect and ±100 for the full control effect
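Plates of compound plus infected erythrocytes (2% hematocrit, 0.05% parasitemia final) incubate 96 hours, 37 C, 5% CO2. Detection reagent added; reduced luminescence from the parasites' luciferase reporter flags inhibition.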
Cycloheximide cs: Cycloheximide Counterscreen for Small Molecule Inhibitors of Shiga Toxin. cell reporter, cycloheximide protein synthesis inhibition counterscreen. max response, %. 300,000 tested, 12% active. AID 2314, 2010; in the data active = max response mostly above about 13%, no sharp cut-off; inactive = mostly below about 14%; also: read at 38.3 µM for the half of the compounds with a filed dose; 0% is about no effect
Pf growth 48h: Primary qHTS for delayed death inhibitors of the malarial parasite plastid, 48 hour incubation; 310,000 tested, 5.9% active; Potency, µM (titrated, usually from 28.7 µM), inactives show at the highest dose activity change, negative = inhibition, usual class: inhibitors; P. falciparum luciferase growth in erythrocytes, 48 h; also: potency is read from the fitted curve at half-maximal effect; % is scaled to controls: 0 for no effect and ±100 for the full control effect
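A one-generation exposure of luciferase-tagged malaria parasites in RPMI 1640/Albumax erythrocyte culture, 37 C and 5% CO2. Inhibition is inferred from decreased luminescence after adding detection reagent.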
Starred values were filed as active, the others as inactive; i = inactive; u = inconclusive; x = not tested or not shown; [ ] = dose if it differs, or a comment. Unless noted, calls follow the shape of the dose curve; as a rule, active = well fitted inhibition curve with a large enough effect; inconclusive = small, poorly fitted or top-dose-only effect, or another doubt; inactive = no such curve, though single readings can be large or run the other way.

SMILES	Shiga inhibitor	NS1 function inh	Pf growth 96h	Cycloheximide cs	Pf growth 48h
CCN(CC)c1ccc(NS(=O)(=O)c2ccc(OC)cc2)cc1	-5	1%	-33%	-2	4%
COc1ccc(OCC(O)CNS(=O)(=O)c2cccs2)cc1 (centres undefined)	-9	1%	-16%	-1	-8%
CC1(C)CC(=NO)CC(C)(C)N1	14	1%	u	-5	14%
COc1cc(OC)cc(C(=O)NCC(=O)OCc2nc3ccccc3s2)c1	113*	-6%	290%	36*	i
C=C(Cl)COc1ccc2c(CC)cc(=O)oc2c1	-19	-65%	x	1	24%
CCOC(=O)N1CCN(C(=O)c2ccc(Cn3c(=S)[nH]c4cc(C(=O)OC)ccc4c3=O)cc2)CC1	-5	6%	u	0	u
CC(=O)Nc1ccc(S(=O)(=O)N(C)CC(=O)Nc2ccccc2N2CCOCC2)cc1	-15	-9%	25%	-3	-4%
COc1ccccc1CNC(=O)CS(=O)(=O)c1ccccc1	-10	8%	25%	-4	-1%
CC(C)(C)c1cc(C(=O)N2CCc3ccccc32)ccn1	40*	-3%	10%[5.75 µM]	9	u
O=C(CC1CC2CCC1C2)OCC(=O)c1c[nH]c2ccccc12 (centres undefined)	148*	-138%	5.2µM*	53*	u
COc1ccc(-c2nnc(SCC(=O)N3CCOCC3)o2)cc1OC	11	9%	12µM*	1	11%
COc1cc(OC)cc(-c2nnc(SCC(=O)N3CCCc4ccccc43)o2)c1	4	-30%	x	7	-6%
C/C(=N\NC(=O)c1cccc(S(=O)(=O)Nc2cccc(Cl)c2)c1)c1cccs1	-3	21%	u	0	13%
O=S(=O)(Nc1c(Br)cc(Br)c2cccnc12)C1CC1	-4	x	x	-5	x
Cc1ccc(-c2csc3nc(CN(C)Cc4ccccc4)[nH]c(=O)c23)cc1	11	x	4.1µM*	15	12µM*
CC(c1ccco1)N(C(=O)c1ccc(C#N)cc1)c1ccccn1 (centres undefined)	-52	4%	x	-4	3%
Cn1cc([N+](=O)[O-])c(C(=O)NC2CCCCCCC2)n1	7	-8%	-26%	6	36%
CCN(CC)S(=O)(=O)c1ccc(S(=O)(=O)N(CC(=O)Nc2ccccc2)Cc2ccco2)cc1	17	u	28%	-1	-13%
COc1ccccc1C(CNC(=O)c1ccc(S(=O)(=O)NCc2ccco2)cc1)N(C)C (centres undefined)	16	3%	u	1	-4%
S=C(Nc1cccc(Cl)c1Cl)NC1CCN(Cc2ccccc2)CC1	10	-17%	-21%	-4	u
COC(=O)c1ccc(NC(=O)NCCCl)cc1	34	x	-4%	12	-10%
COC(=O)c1ccc(OC)c(CSc2nnc(-c3ccc(C(C)(C)C)cc3)o2)c1	-10	17%	0.66µM*	-5	x
Cc1ccnc(NC(=O)c2cccc(NC(=O)CC3SC(N4CCCCC4)=NC3=O)c2)c1 (centres undefined)	x	x	8.3µM*	x	u
COCCNC(=S)N(CCc1c(C)[nH]c2ccc(C)cc12)Cc1cc(OC)c(OC)c(OC)c1	-8	-5%	9.3µM*	5	u
Cc1ccc(NC(=O)c2ccc(NCCN)c([N+](=O)[O-])c2)cc1Cl	22	18%	7%	4	4.1µM*
SMILES	Shiga inhibitor	NS1 function inh	Pf growth 96h	Cycloheximide cs	Pf growth 48h
CN(C)c1cc[n+](CC(=O)Nc2c(Cl)cc(Cl)cc2Cl)cc1	-6	1%	145%	-8	-15%
C/C(=N\Nc1nc2ccccc2c(=O)n1O)c1ccco1	62*	5%	280%	47*	162%
Cc1cccc(NS(=O)(=O)c2ccc3[nH]c(=O)[nH]c3c2)c1C	-7	5%	42%	-3	18%
CCCCCCC(=O)Nc1nc(C)c(-c2csc(Nc3ccc(Cl)cc3)n2)s1	-17	18%	2.9µM*	-2	10µM*
CCOC(=O)c1cc(C)n(Cc2cccc(OC)c2OC)c1C	-16	-22%	2.3µM*	-4	u
COc1cc(C(=O)Nc2nc3ccccc3[nH]2)cc(OC)c1OC	19	-17%	9.3µM*	10	u
Cc1oc2ccc(O)cc2c1C(=O)c1ccc(Cl)cc1	69	-84%	3%	17*	x
O=C(/C=C\c1ccc2c(c1)OCO2)CC1(O)C(=O)Nc2ccccc21 (centres undefined)	-4	u	-18%	6	26%
COc1ccc2oc(=O)cc(CN(C)Cc3ccccc3)c2c1	-5	-9%	u	-4	u
Cc1ccc(SSc2cc(C)ccc2N)c(N)c1	x	x	-85%	x	-10%
CCCC[C@H]1C2=C3[C@@H](CC(C(=O)OC)=C[C@@H](C(=O)OC)[C@H]3C(C)(C)C2=O)n2c(=O)n(-c3ccccc3)c(=O)n21	1	x	x	-4	x
CCOc1cccc(-c2c(C(=O)N/N=C/c3ccc(C)s3)nnn2-c2nonc2N)c1	10	18%	15µM*	-3	u
COc1cc(C(=O)NCCCCc2ccccc2)cc(OC)c1OC	-11	-7%	u	-1	-26%
CCc1nnc(NC(=O)CSCc2cc(=O)n3ccsc3n2)s1	1	9%	u	-1	-6%
COc1cccc(CNn2c(-c3cccc(C)c3)nc3ccccc3c2=O)c1	24	-1%	9.3µM*	19*	x
O=C(CN1CCN(C2CCCCC2)CC1)c1c[nH]c2ccccc12	-2	9%	u	3	19%
O=C(CCc1nnc(CCCCc2ccccc2)o1)N1CCCC(O)C1 (centres undefined)	38	-5%	22%	13*	2%
CCN(Cc1ccccc1)S(=O)(=O)c1nc2nc(C)c(C)c(C)n2n1	-13	-1%	93%	-2	-1%
COc1cccc(C2c3[nH]c4ccccc4c3CCN2CCCn2cccn2)c1 (centres undefined)	-5	2%	u	-2	u
O=C(N1CCOCC1)N1CCN(c2nc(-c3ccccc3)cs2)CC1	60	-8%	x	30*	u
Cc1ccc(-c2noc(C3CCCN(C(=O)c4c(F)cccc4F)C3)n2)cc1 (centres undefined)	69	-59%	x	29	-6%
Cc1nc2scc(C)n2c(=O)c1S(=O)(=O)NCc1ccc(F)cc1	-6	12%	u	-6	19%
CC(C)C(=O)NC(Nc1cccc([N+](=O)[O-])c1)C(Cl)(Cl)Cl (centres undefined)	-10	2%	23%	-1	1.9µM*
Cn1c(=O)oc2cc(S(=O)(=O)N3CCCc4ccccc43)ccc21	-4	-37%	55%	-5	x
CCOC(=O)CN1C(=O)/C(=C/c2ccc(Cl)cc2)Oc2ccccc21	-11	1%	u	-3	5%
Cc1ccc(NC(=O)CN(C)C(=O)c2ccccc2Sc2ccccc2C#N)cc1	x	x	7%	x	-1%
O=C(NC(=S)N1CCN(C/C=C/c2ccccc2)CC1)c1cccnc1	24	2%	3.3µM*	-2	9.3µM*
COCCC(=O)N1CCC(Oc2ccc(C(=O)NCCCC3CCCC3)cc2)CC1	19	-21%	12µM*	13*	-17%
CCOC(=O)C1=C(C)N=c2s/c(=C/c3ccc(OCC(=O)O)cc3)c(=O)n2C1c1cc(OC)c(OC)c(OC)c1 (centres undefined)	x	u	0.74µM*	-1	1µM*
Cc1cc(OCCn2c(CCNC(=O)C3CCCCC3)nc3ccccc32)ccc1Cl	-9	x	x	-8	x
